The list is not random: actives were taken first. Their share in the collection is about 18%.
KAT2A inh: qHTS Assay for Inhibitors of GCN5L2. Histone acetyltransferase KAT2A (Homo sapiens), Q92830. GCN5L2 HAT assay, ThioGlo1 CoA-SH fluorescence. 390,000 compounds, 0.21% hits. Potency, µM (top dose mostly 58.9 µM), for inactives: at the highest dose activity change, negative = inhibition, actives largely listed as inhibitors
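GCN5L2 (20nM final) in 50mM HEPES, 0.1mM EDTA pH 7.5, 0.01% Tween-20 was preincubated 15 min at room temperature with compound, then given ThioGlo1 (50uM), H3(1-25) peptide (75uM) and acetyl-CoA (70uM); CoA-thiol fluorescence (Ex340/Em540) was read at 0 and 20 min.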
VDR inh: Inhibitors of the vitamin D receptor (VDR): qHTS; Vitamin D3 receptor (Homo sapiens), P11473; VDR-SRC2-3 peptide fluorescence polarization, 2 h; Potency, µM, for inactives: max response, negative = inhibition, hits mostly inhibitors; 400,000 compounds, 0.93% hits
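Fluorescence polarization assay measuring small-molecule disruption of VDR binding to the coregulator peptide SRC2-3. Compounds were pin-transferred (23 nl) into the reagent mix and incubated 2 h at room temperature before reading.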
TDP1 block: qHTS Assay for Inhibitors of Tyrosyl-DNA Phosphodiesterase (TDP1) | Tyrosyl-DNA phosphodiesterase 1 (Homo sapiens), Q9NUW8 | recombinant TDP1, AlphaScreen DNA substrate cleavage | Potency, µM (top dose mostly 130 µM), for inactives: at the highest dose activity change, negative = inhibition, actives largely listed as inhibitors | 350,000 compounds, 0.28% hits | AID 485290, 2010; note: nearly all actives have a fitted effect of over 40% in size
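Steps: enzyme plus compound, 15 min RT; add biotin/phosphotyrosine-FITC oligonucleotide (15 nM final), react 5 min; add donor/acceptor beads (10 ug/ml final), 10 min; read AlphaScreen. Tdp1 at 1 nM final.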
TDP1 cell CPT: qHTS for Inhibitors of human tyrosyl-DNA phosphodiesterase 1 (TDP1): qHTS in cells in presence of CPT | chicken DT40 Tdp1-/-;hTDP1 cells + 20 nM CPT, ATP luminescence, 48 h | Potency, µM (titrated, usually from 46.2 µM), without a hit: top-dose activity change, negative = growth inhibition, most hits filed as inhibitors | 420,000 compounds, 12% hits | AID 686979, 2013; note: nearly all actives have a fitted effect of over 55% in size
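Cell growth measured by CellTiter-Glo luminescence after a minimum 48 h, 37 C compound exposure with 20 nM CPT in Tdp1-knockout DT40 cells stably expressing hTDP1, seeded 400/well; qHTS titration format.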
DT40 TDP1 no CPT: qHTS for Inhibitors of human tyrosyl-DNA phosphodiesterase 1 (TDP1): qHTS in cells in absence of CPT; Potency, µM (series often up to 46.2 µM), for inactives: at the highest dose activity change, negative = growth inhibition, actives largely listed as inhibitors; 420,000 compounds, 15% hits; DT40 Tdp1-/- hTDP1 cells, no CPT, ATP luminescence, 48 h; note: nearly all actives have a fitted effect of over 55% in size
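Readout: luminescence from CellTiter-Glo after 30 min in the dark at RT. Cells: DT40 Tdp1-/- with stable hTDP1, 400/well. Exposure: compounds alone, ≥48 hr, 37 °C.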
PLK1 PBD block: qHTS for Inhibitors of PLK1-PDB (polo-like kinase 1 - polo-box domain): Primary Screen. Serine/threonine-protein kinase PLK1 (Homo sapiens), P53350. Plk1 PBD binding of FITC phosphopeptide, fluorescence polarization. Potency, µM, without a hit: max response, negative = inhibition, usual class: inhibitors. 360,000 compounds, 2.8% hits. AID 720504, 2013; note: series mostly up to about 57 µM; nearly all actives have a fitted effect of over 65% in size
Target sequence (P53350 whole entry, looked up, the tested form may be a part): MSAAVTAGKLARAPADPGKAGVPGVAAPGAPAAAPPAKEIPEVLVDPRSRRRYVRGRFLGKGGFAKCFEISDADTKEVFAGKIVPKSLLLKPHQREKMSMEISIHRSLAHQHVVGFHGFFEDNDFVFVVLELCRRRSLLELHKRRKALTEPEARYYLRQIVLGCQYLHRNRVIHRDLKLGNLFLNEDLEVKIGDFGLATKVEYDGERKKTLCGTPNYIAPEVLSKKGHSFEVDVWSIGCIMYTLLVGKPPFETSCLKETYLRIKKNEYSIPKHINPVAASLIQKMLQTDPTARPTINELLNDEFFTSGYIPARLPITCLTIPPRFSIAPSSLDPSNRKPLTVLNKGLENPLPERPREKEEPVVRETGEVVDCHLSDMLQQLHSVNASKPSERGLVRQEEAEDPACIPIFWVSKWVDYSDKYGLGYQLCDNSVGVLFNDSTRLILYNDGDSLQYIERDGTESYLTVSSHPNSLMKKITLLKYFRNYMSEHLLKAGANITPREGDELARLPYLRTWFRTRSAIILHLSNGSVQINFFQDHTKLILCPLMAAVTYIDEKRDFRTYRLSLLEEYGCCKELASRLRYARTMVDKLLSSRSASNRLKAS
Active calls of the source: *; ? = inconclusive; nt = no result given; [ ] = another dose, or the depositor's remark. Calls come from the whole dose curve; as a rule, active = well fitted curve in the direction sought with a large enough effect; inconclusive = small, poorly fitted or top-dose-only effect, or another doubt; inactive = no such curve, though single readings can be large; an effect the other way counts as inactive or inconclusive. % is set by controls: 0 for no effect and ±100 for the full control effect; potency is the fitted concentration of half-maximal effect.

SMILES | KAT2A inh | VDR inh | TDP1 block | TDP1 cell CPT | DT40 TDP1 no CPT | PLK1 PBD block
COc1ccc(-c2csc(NC(=S)NC(=O)/C=C/c3ccco3)n2)cc1Br | -9% | 11% | 3% | 1.8µM* | 3.7µM* | -15%
COc1ccc(C(=O)NNC(=O)C2CCCO2)cc1 (stereo not drawn) | -3% | ? | nt | ? | -26% | 27µM*
COc1ccc(CC(=O)Nc2ccc(S(=O)(=O)Nc3ncccn3)cc2)cc1 | -11% | -13% | -2% | 10% | -28% | ?
O=C(Cn1cc(C(=O)C(F)(F)F)c2ccccc21)N1CCCCCC1 | -1% | -1% | nt | -18% | -6% | nt
Cc1ccc(S(=O)(=O)N2CCCCC2)cc1NC(=O)Cn1ncc(Cl)c(Cl)c1=O | -14% | 1% | -7% | 4.6µM* | 2.1µM* | -19%
COc1ccc(NS(=O)(=O)c2ccccc2C(=O)O)cc1 | nt | nt | 3% | nt | nt | nt
CCN(CC(=O)Nc1cccc(F)c1)CC(=O)Nc1ccccc1OC | -2% | -3% | nt | -3% | -1% | 2%
Cc1cc(=O)n(CC(=O)N2CCN(c3ccc(F)cc3)CC2)c2c1c(C)nn2C | -7% | -10% | 7% | 18µM* | 21µM* | nt
S=C(NCCc1ccccc1)NC1CC2CCC(C1)N2Cc1ccccc1 (stereo not drawn) | -6% | 12% | 0% | ? | ? | -15%
COc1cc(OC)cc(C(=O)NCCSC2CCCCC2)c1 | -7% | 9% | -3% | -13% | -15% | 5%
CC(=O)c1ccc(N2CCN(C(=O)c3cccc(Oc4ccccc4)c3)CC2)cc1 | -7% | 18% | 6% | 16µM* | 18µM* | 2%
O=C(CCCCCn1c(=O)c2sccc2n(CC(=O)Nc2cc(C(F)(F)F)ccc2Cl)c1=O)NCc1ccccc1Cl | 3% | 0% | 1% | -27% | -28% | nt
CCC1CCCCN1C(=O)CSc1nc2c([nH]c3ccccc32)c(=O)n1-c1cccc(OC)c1 (stereo not drawn) | 1% | 0% | 2% | ? | 26µM* | nt
CCCS(=O)(=O)NC(=O)C1(C)CCCN(C(=O)c2cc(OC)c(OC)c(OC)c2)C1 (stereo not drawn) | nt | nt | nt | 4% | -17% | 10%
CC[C@@H](C(=O)[C@@H](C)[C@@H](O)[C@H](C)CCc1ccc(C)c(O)c1C(=O)O)[C@H]1O[C@](CC)([C@H]2CC[C@](O)(CC)[C@H](C)O2)C[C@@H]1C | ? | -15% | nt | 2.6µM* | 2.3µM* | ?
CCOC(CN=c1nc(N(C)C)ss1)OCC | nt | ? | nt | 0.58µM* | 0.73µM* | 6.7µM*
COc1cccc(C(=O)Nc2c3c(nn2-c2ccc(C)cc2C)CS(=O)(=O)C3)c1OC | -5% | 12% | 8% | ? | 23µM* | nt
CCc1ccc2ncc3c(-c4ccc(F)cc4)nn(CC(=O)NC4CCCCC4)c3c2c1 | 2% | -1% | 5% | 13% | -2% | nt
Cc1ccc2c(=O)cc(C(=O)Nc3ccc(S(=O)(=O)N4CCCCCC4)cc3)oc2c1C | -7% | 6% | 2% | ? | 15µM* | nt
CCc1ccc(-n2c(=O)c3c4c(sc3n(CC(=O)N3CCCCC3CC)c2=O)CCC4)cc1 (stereo not drawn) | -2% | -7% | 1% | ? | ? | nt
O=C(Nc1nnc(-c2ccncc2)o1)c1ccc2ccccc2c1 | -1% | 4% | 4% | 8.2µM* | 7.3µM* | -9%
CC(C)C[C@H]1COc2cc(N3CCC[C@H]3CO)ccc2S(=O)(=O)N1 | nt | nt | nt | -25% | -18% | -14%
CCc1ccc(NC(=O)C(=O)NCCN2CCN(C(=O)c3ccc(OC)cc3)CC2)cc1 | nt | nt | nt | ? | 13µM* | -2%
COc1ccccc1CNC(=O)CCCn1c(=O)c2ccccc2n(Cc2ccccc2F)c1=O | -4% | 7% | -1% | 9.2µM* | 7.3µM* | nt
CN(C)CCCNC(NC(=O)/C=C/c1ccccc1)C(Cl)(Cl)Cl (stereo not drawn) | -1% | -2% | 4% | 0% | -20% | -7%
SMILES | KAT2A inh | VDR inh | TDP1 block | TDP1 cell CPT | DT40 TDP1 no CPT | PLK1 PBD block
CCc1ccc(C(=O)c2cn(CC(=O)NCc3ccc(C)cc3)c3nc(C)ccc3c2=O)cc1 | 7% | 2% | 5% | -8% | 1% | nt
CCN(CC)C(=O)c1cccc(-c2csc(C(O)c3cccc(Cl)c3)n2)c1 (stereo not drawn) | nt | nt | nt | ? | 16µM* | -5%
S=c1[nH]cnc2sc(Nc3ccccc3)nc12 | -1% | 71µM* | 10% | 15µM* | 15µM* | -28%
COc1ccc(N(CC(=O)Nc2cccc(N(C)S(C)(=O)=O)c2)S(C)(=O)=O)cc1OC | -9% | -1% | -2% | -25% | -25% | -7%
O=[N+]([O-])c1ccc(C(O)C(CO)NC(=S)Nc2ccccc2)cc1 (stereo not drawn) | -8% | -9% | 1% | 16µM* | ? | -5%
O=C(Cn1c(=O)nc(-c2ccccc2)c2cc(Cl)ccc21)N1CCN(c2ccc(F)cc2)CC1 | 23% | -3% | 6% | 16% | -13% | nt

Bioassay records as filed in PubChem BioAssay.
